Experimental data: ChEMBL document CHEMBL3988442, “University of Dundee, Small-Polar-MMV Screening Library” (2021)
Out of some 69,000 compounds screened, about 1,000 (1.4%) showed an effect of 50% or more. What follows is part of a selection rich in strong results, with near analogues and random picks from the rest.

Tested on: Leishmania donovani
Experiment: Leishmania intramacrophage assay
Type: functional, organism-based
Set-up: scale not given: in the data most compounds retested in dose-response had high values

| Compound | Percent Effect (30.3 µM, […]) | Percent Effect (30 µM, 30.03 µM) |
| --- | --- | --- |
| N#Cc1ccc(NC2CCN(c3ncccn3)CC2)cc1Cl | -22.27% |  |
| O=C(O)C(F)(F)F.O=C(O)C(F)(F)F.O=C(O)C(F)(F)F.c1ccc(CO[C@@H]2CN(Cc3cccnc3)[C@@H]3COC[C@@H]32)nc1 | -0.4082% |  |
| CCCn1nc(C)c(-c2cncn2CC2(N(C)C)CCC(C)CC2)c1C (centres undefined) | 1.091% |  |
| Cc1cccc(NC(=O)N2CCC(CO)(Nc3ccccc3)CC2)c1 | 33.34% |  |
| Cn1ccnc1CN1C[C@@H]2OCCN(c3ncccn3)[C@@H]2C1 | 50.19% |  |
| Cc1noc([C@@H]2C[C@H]3OCC[C@H]3N(C(C)C)C2)n1.O=C(O)C(F)(F)F | -1.476% |  |
| CC(C)CN1CCC2(CC1)C(=O)Nc1ccc(C(=O)NC(C)C)cc12.O=C(O)C(F)(F)F | -1.007% |  |
| Cc1ccc(N2CCO[C@H]3CN(Cc4ccccn4)C[C@H]32)nn1.O=C(O)C(F)(F)F.O=C(O)C(F)(F)F.O=C(O)C(F)(F)F | 63.6% |  |
| O=C(O)C(F)(F)F.O=C(O)C(F)(F)F.c1cncc(COC[C@@H]2CCC[C@]23CNCCO3)c1 | 27.95% |  |
| CCCN1CC[C@@H]2OC[C@H](C(=O)Nc3cccnc3)C[C@@H]2C1.O=C(O)C(F)(F)F.O=C(O)C(F)(F)F | 21.37% |  |
| COCCn1cc(C(=O)NCCS(N)(=O)=O)c2ccccc21 | 59.49% |  |
| Cc1cccc(CN2C[C@H](OCc3ccccn3)[C@H]3COC[C@H]32)n1.O=C(O)C(F)(F)F.O=C(O)C(F)(F)F | 10.8% |  |
| Cl.O=C1CC2(CCCNC2)C(=O)N1Cc1ccccc1 (centres undefined) |  | 10.36% |
| O=C(O)C(F)(F)F.O=C(O)C(F)(F)F.c1cncc(CO[C@H]2CN(Cc3ccco3)[C@@H]3COC[C@H]23)c1 | 63.54% |  |
| Cc1noc(C)c1CN1CC[C@H]2C[C@@H](c3nccs3)O[C@@H]2C1 |  | 15.1% |
| Cc1ccc(NC(=O)N2CCC(CO)(Nc3ccccc3)CC2)cc1 | 64.38% |  |
| CN1CCCCC1c1cncc(Cl)n1.Cl (centres undefined) | 9.533% |  |
| Cc1noc(C)c1CN1CCCC2(CCN(C(=O)NC3CC3)C2)C1.O=C(O)C(F)(F)F (centres undefined) |  | 17.52% |
| Cc1cccc(-c2ncc(CNC(C)Cc3ccncc3)cn2)c1 (centres undefined) | -22.9% |  |
| Cc1cccc(CN2C(=O)C[C@H]3[C@@H]2CCN3Cc2nccs2)n1.O=C(O)C(F)(F)F.O=C(O)C(F)(F)F | 2.484% |  |
| Fc1cccnc1O[C@H]1CN(Cc2ccoc2)[C@@H]2CCCO[C@H]12.O=C(O)C(F)(F)F.O=C(O)C(F)(F)F | 9.385% |  |
| CC(C)N(C)Cc1cncc2c1CCN(Cc1ccoc1)C2.Cl.Cl.Cl | 28.71% |  |
| CC(C)N1CC[C@@H]2OC[C@H](C(=O)Nc3cccnc3)C[C@@H]2C1.O=C(O)C(F)(F)F.O=C(O)C(F)(F)F | -12.98% |  |
| O=C(C[C@@H]1COC[C@H]2CN(Cc3cccnc3)C[C@@H]12)NCC1CC1.O=C(O)C(F)(F)F.O=C(O)C(F)(F)F | 18.63% |  |
| O=C(O)C(F)(F)F.c1cncc(N2CCO[C@H]3CN(CC4CCOC4)C[C@H]32)c1 (some centres undefined) | 31.71% |  |

| Compound | Percent Effect (30.3 µM, […]) | Percent Effect (30 µM, 30.03 µM) |
| --- | --- | --- |
| COCC1CC2(CCN(Cc3cccnc3)CC2)CN1C(C)C (centres undefined) | 20.26% |  |
| COCCN1C[C@@H]2COC[C@@H](CC(=O)NCc3cccnc3)[C@@H]2C1.O=C(O)C(F)(F)F.O=C(O)C(F)(F)F | 44.79% |  |
| CC(C)(O)CNc1ccc(C#N)c(C(F)(F)F)c1 | 100.1% |  |
| O=C(O)C(F)(F)F.O=C(O)C(F)(F)F.c1ccc(CO[C@@H]2CN(Cc3nccs3)[C@@H]3COC[C@@H]32)nc1 | 56.79% |  |
| O=C(O)C(F)(F)F.c1cnc(N2CCCC3(CCN(CC4CCC4)C3)C2)nc1 (centres undefined) | 67.66% |  |
| Cl.Cl.c1cc(COC[C@@H]2CCC[C@@]23CNCCO3)ccn1 |  | 8.265% |
| Cc1cccc(CN2CCN3C[C@H](Oc4cncnc4)C[C@H]3C2)n1.O=C(O)C(F)(F)F.O=C(O)C(F)(F)F | 42.71% |  |
| NCC1[C@H]2CN(Cc3cccc(Cl)c3)C[C@@H]12 (some centres undefined) | 88.17% |  |
| Cc1cc(CNC2(c3ccccc3)CCCCC2)on1 | 51.47% |  |
| Cc1cc(CN2C[C@@H]3COC[C@]3(CNC(=O)c3ccno3)C2)no1 |  | 11.65% |
| Fc1cnc(N2CCO[C@H]3CN(CC4CCCCC4)C[C@H]32)nc1.O=C(O)C(F)(F)F | -16.59% |  |
| O=C(O)C(F)(F)F.O=C(O)C(F)(F)F.O=C(O)C(F)(F)F.c1cncc(CN2CCO[C@H]3[C@H](OCCN4CCCC4)CC[C@@H]32)c1 | -1.777% |  |
| COCCN1C[C@@H]2OCCN(c3ccnc(N(C)C)n3)[C@@H]2C1 | 23.22% |  |
| CCCN1CCC[C@]2(CCC(=O)N2Cc2ccncc2)[C@H]1CC.O=C(O)C(F)(F)F.O=C(O)C(F)(F)F | -2.592% |  |
| CNC(=O)CN1CCC12CCN(C(=O)Cc1ccccc1)C2.O=C(O)C(F)(F)F (centres undefined) | 9.106% |  |
| CCOc1ccc(C2SCC(=O)Nc3c2c(=O)[nH]n3C(C)C)cc1 (centres undefined) | -0.8562% |  |
| CN(C)C[C@H]1C[C@@H]2CN(Cc3ccco3)C[C@@H]2O1.O=C(O)C(F)(F)F.O=C(O)C(F)(F)F | -9.327% |  |
| Cc1oncc1C(=O)N1CC[C@H]2[C@H](C[C@@H](CN3CCCC3)N2C)C1.O=C(O)C(F)(F)F.O=C(O)C(F)(F)F | 25.5% |  |
| Cl.NC(Cc1nc(-c2ccccc2)no1)c1ccccc1 (centres undefined) | -5.876% |  |
| Fc1cnccc1CN1CCC2(CCNCC2)C1 | 25.89% |  |
| COc1ccc(-c2ccccc2CCN)c(OC)c1 | 75.35% |  |
| O=C(Cc1ccncc1)N1C[C@H]2CC[C@@H]1CN(Cc1cccnc1)C2 | 24.39% |  |
| Fc1ccc(CN2C[C@@H](OCc3ccccn3)[C@H]3COC[C@H]32)cc1.O=C(O)C(F)(F)F.O=C(O)C(F)(F)F | 38.45% |  |
| CC[C@H](C)[C@@H](CO)NC(C)Cc1ccccc1F (some centres undefined) | 2.411% |  |
